# Screening data as filed in PubChem BioAssay.
# Abeta yeast res = qHTS for compounds that reverse cellular toxicity of Amyloid beta (A-beta) peptide in yeast: Primary Screen; yeast expressing A-beta42, growth rescue, OD600, 48 h; response scale: 0% DMSO, 100% iron-clioquinol control; Potency, µM (titrated, usually from 46.1 µM), most hits filed as activators; actives 0.063% (n = 410,000); AID 1347071, 2019; further: nearly all actives have a fitted effect of over 55% in size
#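 Yeast growth medium received pinned compounds, then yeast cells expressing toxic A-beta were added; plates incubated at 30 C for 48 hr. Growth read as absorbance at 600 nm, normalized to DMSO and equimolar FeCl3 plus clioquinol controls.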
# TDP-43 yeast inh = qHTS of TDP-43 Inhibitors | TDP-43 expressing yeast growth rescue, BacTiter-Glo, 24 h | Potency, µM (doses to about 46.1 µM), without a hit: top-dose growth rescue (activation), most hits filed as activators | actives 1.8% (n = 410,000) | AID 652104, 2013; further: % of control where 0% means no effect; nearly all actives have a fitted effect of over 50% in size
#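 Cell-based yeast growth screen: TDP-43 expression induced in galactose, inoculum OD600=0.02 after raffinose pregrowth to mid-log. Read-out BacTiter-Glo luminescence at 24 hr, 30 deg C; inhibition of toxicity seen as signal increase.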
# aSyn yeast inh = qHTS of alpha-syn Inhibitors; actives 0.14% (n = 370,000); Potency, µM (series often up to 46.1 µM), inactives show at the highest dose growth rescue (activation), usual class: activators; Yeast expressing alpha-synuclein, growth rescue, BacTiter-Glo, 24 h; further: % of control where 0% means no effect; nearly all actives have a fitted effect of over 65% in size
#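 Galactose-induced alpha-syn yeast (OD600=0.02, raffinose-pregrown) + pinned cpd, 24 hr, 30 deg C; growth by BacTiter-Glo luminescence. Growth restoration scores as activation.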
# FUS suppressor = qHTS for Suppressors of FUS Proteinopathy: Primary screen using FUS-linked yeast assay; Potency, µM (top dose mostly 76.6 µM), actives largely listed as activators; AID 1347120, 2019; actives 0.24% (n = 390,000); S. cerevisiae FUS-expressing, growth rescue, OD600, 24 h;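 further: plate controls were DMSO vehicle for no effect and reference control for full effect; nearly all actives have a fitted effect of over 55% in size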
#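 Steps: raffinose overnight preculture; dilution to OD 0.005 in 2% galactose minimal medium; compound addition (concentration series); 24hr at 30C, 99% humidity; absorbance read at 600 nm.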
# An asterisk follows results filed as active; i = inactive; ? = inconclusive; . = not tested or not shown; [ ] = dose if it differs, or a comment. Shown are actives, neighbours in structure and some others; about 2.1% of the full set was active somewhere. The call rests on the fitted dose curve; in most records, active means well fitted curve in the direction sought with a large enough effect; inconclusive means small, poorly fitted or top-dose-only effect, or another doubt; inactive means no such curve, though single readings can be large; an effect the other way counts as inactive or inconclusive. Potency means the concentration at half of the fitted maximal effect.
SMILES,Abeta yeast res,TDP-43 yeast inh,aSyn yeast inh,FUS suppressor
COc1ccc(-n2ncc3c(NCC(C)C)ncnc32)cc1,i,11µM*,1%,i
COc1cc(C2Nc3ccccc3C(=O)N2Cc2ccco2)cc(OC)c1OC (stereo not given),.,.,4%,.
COc1cccc(Cc2nc3ccccc3nc2SCC(=O)N2CCCCC2C)c1 (stereo not given),i,35µM*,.,?
Cn1ncc(SCc2ccccc2)c(Cl)c1=O,i,20µM*,11%,i
COc1ccc(C(=O)c2sc(Nc3ccc(NC(C)=O)cc3)nc2C)cc1,i,24%,-10%,i
Cc1ccc(C)c(NS(=O)(=O)c2ccc(-c3coc(C)n3)cc2)c1,i,13µM*,4%,i
COc1ccc(Cc2nc3ccccc3n2Cc2ccccc2C)cc1,i,7%,.,i
COc1ccc(-n2nc(C(=O)N3CCN(c4cccc(C)c4)C(C)C3)c3c4ccccc4n(C)c3c2=O)cc1Cl (stereo not given),i,-9%,.,i
O=C(CSc1cc(Cl)ccc1Cl)Nc1ccc(N2CCOCC2)cc1,i,16µM*,0%,i
O=c1c2oc3ccccc3c2n(Cc2cccc(F)c2)c(=O)n1Cc1ccc2c(c1)OCO2,i,8%,.,i
Cc1cc(C)cc(NC(=S)/N=C(\N)Nc2nc(C)c3ccccc3n2)c1,i,16µM*,0%,.
COc1ccc(-c2nc3ccccc3n2Cc2ccc(C)cc2)cc1,?,4%,10%,i
CCCNC(=O)c1oc2ccc3c(c2c1C)C(=O)CC(C)(C)O3,i,14µM*,-2%,i
Clc1cccc(-c2noc3ncnc(NC4CCCCC4)c23)c1,i,-2%,.,i
Cc1cccc2c(=O)[nH]c3c(-c4nc(-c5ccc(Cl)cc5)cs4)c(O)cn3c12,.,.,-7%,.
O=[N+]([O-])c1cc(-c2nc(-c3ccccc3)no2)ccc1N1CCOCC1,i,17%,.,i
O=C1Cc2ccccc2N1c1ccccc1,i,?,5%,i
COc1ccc(-c2cc(-c3cc(OC)ccc3O)[nH]n2)cc1,i,25µM*,6%,i
COc1ccccc1NC(=O)C1CCN(S(=O)(=O)c2cn(C)cn2)CC1,i,15%,.,i
CCN(C)c1ccc(/C=C/c2ccnc3ccccc23)cc1,.,.,-14%,.
O=C(Nc1ccc(Cl)cc1)P(=O)(O)c1ccccc1,i,18µM*,0%,i
CCOC(=O)c1c(C)[nH]c(C)c1S(=O)(=O)N(C)CC(=O)Nc1cc(Cl)ccc1OC,i,-8%,.,i
COc1ccccc1N1CCN(C(=O)c2ccc(-c3nc4ccccc4s3)o2)CC1,i,22µM*,1%[1.84 µM],?
Fc1ccc(Cn2c(-c3cccc(Br)c3)nc3ccccc32)cc1,i,22µM*,.,i
O=C(NCc1ccc(C(=O)NCC2CCCO2)cc1)c1cccc(Br)c1 (stereo not given),.,.,.,i
SMILES,Abeta yeast res,TDP-43 yeast inh,aSyn yeast inh,FUS suppressor
CCn1c(CN2c3ccccc3Sc3ccccc32)n[nH]c1=S,16µM*,0%,21%,i
Cc1ccc(Cn2c(CCNC(=O)c3cccc(C)c3)nc3ccccc32)cc1,i,27%,5%,i
C[C@H](NC(=O)OC(C)(C)C)c1nnc(SCc2c(F)cccc2Cl)o1,i,19%,-2%,i
CC1CCc2c(sc(N)c2C(N)=O)C1 (stereo not given),i,-16%,15%,32µM*
COc1ccc(-c2ccc(CN3C(C(C)C)C(=O)N(Cc4cn(CC5CCCCC5)nn4)CCS3(=O)=O)cc2)cc1OC (stereo not given),i,-8%,16%,25µM*
Oc1ccccc1C1C=C(c2ccc3c(c2)OCO3)NC(c2cccc(Br)c2)N1 (stereo not given),.,.,22%,.
O=C(CSCc1ccccc1)Nc1cccc(F)c1,i,6.3µM*,3%,i
O=S(=O)(c1ccc2ccccc2c1)n1nc(-c2ccco2)nc1NCc1ccc(F)cc1,i,5%,.,i
CCCNC(=O)c1ccc(COc2ccc(C)cc2)o1,i,15%,-5%,i
O=C(Nc1cccs1)Nc1ccc(Br)cc1F,i,14µM*,-21%,i
Cc1ccc(Cl)cc1N1CCN(C(=O)c2nn(C)c3c2CS(=O)(=O)c2ccccc2-3)CC1,i,8%,.,?
Cc1ccc(Cl)cc1N1CCN(C(=O)C2(S(=O)(=O)c3ccc(Cl)cc3)CC2)CC1,i,25%,8%,i
Cc1ccc(C(=O)NCC(c2cccnc2)N2CCc3ccccc3C2)cc1C (stereo not given),i,15%,.,i
Cc1cccc(OCC(=O)Nc2ccc(Cl)c(-c3nc4ccccc4[nH]3)c2)c1,i,35µM*,.,?
COc1cc(C)c(S(=O)(=O)NCc2ccc3c(c2)OCO3)cc1C,i,16µM*,?,i
O=C(CSc1ccc(-c2ccc(Cl)cc2)nn1)N1CCCc2ccccc21,i,20µM*,12%,.
CC(C)(C)c1ccc(C(=O)NC(=S)NNC(=O)COc2ccccc2)cc1,i,13µM*,?,i
Cc1nc(Cl)sc1C(=O)Nc1cccc(Cl)c1,i,14µM*,16%,i
Nc1ccc(-c2nc3ncccc3o2)c(Cl)c1,i,-3%,14µM*,i
O=C(c1ccc(F)cc1F)N1CCN(c2ncccn2)CC1,i,-4%,0%,i
O=C(Nc1ccc(Oc2ccccc2)cc1)c1csc(COCCO)n1,i,13µM*,3%,i
O=c1[nH]c2ccc(S(=O)(=O)N3CCCC3)cc2o1,.,.,.,i
CCOC(=O)c1cccc(NC(=O)Cn2ncc3c(=O)oc4ccccc4c32)c1,i,2%,.,i
CCc1nc2nc(C)cc(Nc3cccc(C)c3C)n2n1,i,28%,.,i
CC(=O)CC[C@@H]1CC[C@]2(CCCN(C(=O)c3ccno3)C2)O1,.,.,.,i
SMILES,Abeta yeast res,TDP-43 yeast inh,aSyn yeast inh,FUS suppressor
Cc1nc(C(=O)Nc2cccc(Cl)c2)nn1-c1cc(OC(C)C)c(Cl)cc1Cl,i,5%,-11%,32µM*
Fc1ccc(-c2noc3ncnc(N4CCN(c5ccccc5)CC4)c23)cc1,i,25µM*,-8%,i
COc1ccc(-c2cc(NC(C)=O)c3ncc(-c4cccc(C(F)(F)F)c4)n3c2)c(OC)c1,i,13µM*,23%,?
Cc1ccc(Nc2cc(C)c(O)c(C)c2)cc1,i,13µM*,4%,i
CS(=O)(=O)c1ccc(S(=O)CC(=O)OCc2ccccc2)c([N+](=O)[O-])c1 (stereo not given),i,-8%,-9%,i
O=c1c2sc(-c3ccccc3)cc2nc2n1CCCCC2,i,11µM*,9%,i
